From PubChem
Sampled rows, rich in hits. Any-hit rate of the full collection: about 21%.
DT40 TDP1 no CPT = qHTS for Inhibitors of human tyrosyl-DNA phosphodiesterase 1 (TDP1): qHTS in cells in absence of CPT; 15% of 420,000 active; Potency, µM (doses to about 46.2 µM), inactives show at the top dose activity change, negative = growth inhibition, most hits filed as inhibitors; DT40 Tdp1-/- hTDP1 cells, no CPT, ATP luminescence, 48 h; further: potency means the concentration at half of the fitted maximal effect; on the % scale 0 is the no-effect control and ±100 the full control effect; nearly all actives have a fitted effect of over 55% in size
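Luminescent ATP content (CellTiter-Glo) served as the growth readout. Knockout chicken DT40 cells expressing human TDP1 were exposed to compounds without camptothecin for a minimum 48 hr at 37 °C.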
DRD3 agonist = qHTS of D3 Dopamine Receptor Agonist: qHTS | D3R DiscoveRx beta-arrestin cells, luminescence, 90 min | max activation, % | 0.58% of 410,000 active | AID 652048, 2013; in the data active means max activation above about 30%; further: 0% is about no effect
Target sequence (P35462 whole entry, looked up): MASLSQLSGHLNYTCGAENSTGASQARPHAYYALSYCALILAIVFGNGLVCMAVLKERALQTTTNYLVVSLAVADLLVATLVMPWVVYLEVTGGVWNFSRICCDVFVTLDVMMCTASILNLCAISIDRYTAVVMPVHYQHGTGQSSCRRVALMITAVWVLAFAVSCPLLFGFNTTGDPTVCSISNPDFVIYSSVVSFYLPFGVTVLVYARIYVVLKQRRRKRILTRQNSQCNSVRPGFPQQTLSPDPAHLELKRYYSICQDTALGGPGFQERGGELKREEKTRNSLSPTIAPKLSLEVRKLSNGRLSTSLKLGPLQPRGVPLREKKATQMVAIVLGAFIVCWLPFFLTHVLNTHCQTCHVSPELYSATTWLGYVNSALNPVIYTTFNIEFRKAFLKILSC
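Cells at 1500/well, incubated overnight, then treated with pinned compounds (dopamine as control) for 90 min at 37 degrees C. DiscoveRx reagent added for 30 - 60 minutes at room temperature; luminescence read.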
IL1B secr inh = qHTS for Inhibitors of Inflammasome Signaling: IL-1-beta AlphaLISA Primary Screen; THP-1 LPS/ATP IL-1B secretion, AlphaLISA, 16 h; active compounds read low; activity change, % at 57.5 µM; 4.7% of 360,000 active; in the data active means activity change below about -50%; inconclusive means mostly about -30% to -49%; further: on the % scale 0 is the no-effect control and ±100 the full control effect
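THP-1 cells pretreated 1 hr with compounds (up to 57.5 uM final), then stimulated with LPS (250 ng/mL final) plus ATP (1.25 mM final); secreted IL-1B measured by AlphaLISA after 16 hr, decreased signal indicating inhibition.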
DRD3 antagonist = qHTS of D3 Dopamine Receptor Antagonist: qHTS; D(3) dopamine receptor (Homo sapiens), P35462; D3R cells, DiscoveRx beta-arrestin luminescence, antagonist mode; active compounds read low; max response, negative = inhibition, %; 2.5% of 360,000 active; AID 652054, 2013; in the data active means max response below about -50%; inconclusive means no clear call, values can overlap the other calls; further: on the % scale 0 is the no-effect control and ±100 the full control effect
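Cells expressing the human receptor were seeded at 1500 cells/well, incubated overnight at 37 degrees C in 5% CO2, then exposed to library compounds with dopamine controls for 90 minutes at 37 degrees C before luminescent detection.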
ClpP mod = qHTS Assay for Activators of ClpP | 1.9% of 340,000 active | ATP-dependent Clp protease proteolytic subunit (Bacillus subtilis (strain 168)), P80244 | Potency, µM (titrated, usually from 57.5 µM), inactives show top-dose activity change, negative = active | purified B. subtilis ClpP, FRET peptide cleavage, 20 min; active means well fitted falling curve with a large enough effect; inconclusive means small, poorly fitted or top-dose-only effect; inactive means no such curve, though single readings can be large or run the other way; further: potency means the concentration at half of the fitted maximal effect; the source files actives as falling curves though it sought activators and does not explain the sign; nearly all actives have a fitted effect of over 65% in size
Target sequence (P80244 whole entry, looked up): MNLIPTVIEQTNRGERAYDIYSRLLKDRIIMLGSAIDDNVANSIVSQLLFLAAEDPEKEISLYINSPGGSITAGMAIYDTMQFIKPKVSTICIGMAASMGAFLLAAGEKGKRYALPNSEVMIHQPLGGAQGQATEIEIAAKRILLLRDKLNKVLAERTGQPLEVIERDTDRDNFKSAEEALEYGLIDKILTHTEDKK
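Buffer: 100 mM Tris/HCl pH8, 100 mM KCl, 0.05% low protease BSA, 2.5% glycerol, 0.01% Tween-20. ClpP 10 microg/mL final; 20 min RT; delta FRET normalized to ADEP and DMSO controls.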
TDP1 cell CPT = qHTS for Inhibitors of human tyrosyl-DNA phosphodiesterase 1 (TDP1): qHTS in cells in presence of CPT; Potency, µM (top dose mostly 46.2 µM), for the others: at the highest dose activity change, negative = growth inhibition, usual class: inhibitors; 12% of 420,000 active; chicken DT40 Tdp1-/-;hTDP1 cells + 20 nM CPT, ATP luminescence, 48 h; further: potency means the concentration at half of the fitted maximal effect; on the % scale 0 is the no-effect control and ±100 the full control effect; nearly all actives have a fitted effect of over 55% in size
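Cell growth measured by CellTiter-Glo luminescence after a minimum 48 h, 37 C compound exposure with 20 nM CPT in Tdp1-knockout DT40 cells stably expressing hTDP1, seeded 400/well; qHTS titration format.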
* marks the source's active call; other numbers are inactive results; u = inconclusive; x = no result given; [ ] = another dose, or the depositor's remark. Unless noted, the call rests on the fitted dose curve; in most records, active means well fitted inhibition curve with a large enough effect; inconclusive means small, poorly fitted or top-dose-only effect; inactive means flat fitted curve, though single readings scatter.

SMILES	DT40 TDP1 no CPT	DRD3 agonist	IL1B secr inh	DRD3 antagonist	ClpP mod	TDP1 cell CPT
CCc1cccc(-n2c(C)nc3c(cnn3-c3ccc(Cl)cc3)c2=O)c1	4.1µM*	4	x	x	-2%	5.8µM*
COc1ccc(/C=C/C(=O)N(C)C2CCCCC2)cc1Br	u	-7	-68*	-6	1%	u
Cc1ccc(S(=O)(=O)NCc2ccncc2)c(C)c1C	1.3µM*	1	-6	19	x	1.8µM*
CC(C)(C)c1cc(Cl)c(O)c(NC(=S)NC(=O)c2cccnc2)c1	6.5µM*	-10	9	-9	1%	4.6µM*
COc1cc(OC)cc(-c2cc3nc(C)c(CCC(=O)Nc4nc(C)cs4)c(C)n3n2)c1	10µM*	13	-13	110	u	18µM*
CCCN1CCN(CC(=O)Nc2cc(OCC)ccc2OCC)CC1	u	-1	-11	0	1%	-15%
CCCCCCN1C[C@@H](O)[C@H](n2cc(-c3ccc(F)cc3)nn2)C[C@@H]1c1ccc(C)cc1	21µM*	1	3	17	-4%	u
O=c1c(/C=N\NS(=O)(=O)c2ccccc2)coc2ccc(Cl)cc12	-18%	2	9	22	-1%	u
CCn1nccc1C(=O)Nc1cccc(C)c1C	5%	-3	-3	34	x	13%
CCCCCCCCCCCCCCCC[n+]1ccc(C(N)=O)cc1	2.9µM*	3	-103*	-12	u	4.6µM*
COc1ccc(NC(=O)c2cccnn2)cc1	-10%	0	-2	4	-2%	-17%
CCOC(=O)c1c(N)sc2c1CCC1C(=O)N(C3CCCCC3)C(=O)C21 (configuration not stated)	26µM*	1	-19	12	-1%	u
Cc1ccc(S(=O)(=O)N2CCC(NC(=O)C3CCCCC3)CC2)cc1	-14%	23	13	10	1%	16%
CC12CNCC(C)(CN(C(c3ccccc3)c3ccccc3)C1)C2	13µM*	-21	-81*	-27	0%	16µM*
COCCNc1nc2c(c(=O)n(Cc3ccc(OC)cc3)c(=O)n2C)n1C	-3%	0	46	-14	0%	-6%
COc1ccc(NC(=O)Cn2ccn(Cc3ccccc3)c(=O)c2=O)cc1Cl	31%	8	x	x	1%	-18%
COc1ccc(C2c3cc4c(cc3OC(N3CCOCC3)C2C)OCO4)c(OC)c1 (configuration not stated)	4.1µM*	3	22	2	5%	5.2µM*
CC(OC(=O)CNC(=O)c1ccc2ccccc2c1)C(=O)NC1CCCCC1C (configuration not stated)	-23%	4	-4	-7	x	-15%
CCOC(=O)c1ccc(N2CCN(c3cc(Cl)ccc3C)CC2)c(NC(=O)Nc2ccc(OCC)cc2)c1	13µM*	-3	x	x	-13%	u
CCn1cc(C(=O)O)c(=O)c2cc(F)c(N3CCN(S(=O)(=O)c4ccc5c(c4)OCCO5)CC3)cc21	u	-10	35	6	13%	21µM*
C(=N\n1cnnc1)/c1cn(Cc2ccccc2)c2ccccc12	-22%	19	-12	6	-3%	-12%
COc1ccc(-c2ccc3c(c2)C2CC3CCN2Cc2ccc(OC(F)(F)F)cc2)cc1 (configuration not stated)	u	-24	21	0	-8%	u
S=C1NCN(Cc2cccnc2)CN1Cc1ccccc1	u	-2	29	-12	-3%	-25%
COCCNC(=O)c1cc2cc3ccc(OC)cc3nc2o1	7%	0	-5	1	4%	-4%
CC1(C)Cc2c(sc(NC(=O)C(=O)NCC3CCCO3)c2C(N)=O)CO1 (configuration not stated)	23%	3	2	0	1%	-11%
SMILES	DT40 TDP1 no CPT	DRD3 agonist	IL1B secr inh	DRD3 antagonist	ClpP mod	TDP1 cell CPT
O=C(O)C1CC2CCC1CC2 (configuration not stated)	-9%	0	30	-4	0%	1%
COc1ccc(/C=C/C(=O)NCC2COc3ccccc3O2)c(OC)c1 (configuration not stated)	u	-5	-59*	-14	x	-30%
CCCCCCCCN1C(=O)[C@H](CC(=O)N2CCSCC2)C[C@@]2(C(=O)OC)CC(C)(C)CC=C12	16µM*	2	-20	-18	2%	u
CC(C(=O)c1ccccc1)[n+]1cccc(Br)c1 (configuration not stated)	u	-5	22	-71*	-2%	u
Cc1cc(C)n(-c2nc(NC(C)C)nc(NC(C)(C)C)n2)n1	0.79µM*	x	x	x	2%	1.3µM*
CC(C)N(Cc1nc(-c2ccccc2)no1)C(=O)Cc1ccccc1	u	4	-5	-4	0%	-28%
O=C(CCN1CCc2ccccc2C1)Nc1ccc2c(c1)OCO2	-25%	-10	-1	-67*	-4%	-3%
COCCNc1ncnc2ccc(-c3ccccc3C(F)(F)F)cc12	21µM*	x	x	x	x	13µM*
Cc1cc2c3c(c1)C1(C(=O)N3C(C)(C)CC2C)C(C#N)=C(N)Oc2n[nH]c(C)c21 (configuration not stated)	u	-5	u	-10	1%	u
Cc1ccc(NC(=O)C2(C)CCN2C(=O)Cc2ccc(C(C)(C)C)cc2)cc1C (configuration not stated)	10µM*	3	5	6	4%	21µM*
COc1ccc(Cc2nnc(NC(=O)c3cccs3)s2)cc1OC	-16%	6	25	7	0%	-21%
COc1ccc(S(=O)(=O)N2CCOCC2)cc1NC(=O)CSc1cccc[n+]1[O-]	14%	3	-4	9	0%	-18%
COc1ccc(CCNC(=O)CCn2c(=O)c3cccn3c3cccnc32)cc1OC	u	4	0	-2	-15%	-5%
COc1ccc(N2CCN(CCCNC(=O)C(=O)c3c(C)[nH]c4ccccc34)CC2)cc1	u	-14	-13	u	x	1%
Cc1ccc2ccc(C(Nc3ccccc3)c3ccccc3)c(O)c2n1 (configuration not stated)	6.5µM*	-20	47	u	-3%	10µM*
CN(C)C(=O)c1ccc(NC(=O)COc2ccc([N+](=O)[O-])cc2)cc1	-22%	-10	0	-13	x	-16%
